Screening data from PubChem.
Compounds with a hit are over-represented: about 7.9% of the library has one in this group of screens.
Marburg entry inh – blocks Marburg virus binding to or entry into cells | Marburg virus pseudotyped entry inhibition, cell reporter | Potency, µM (doses to about 37.8 µM), for the others: top-dose activity change, negative = inhibition, hits mostly inhibitors | 300,000 compounds, 1.8% hits; calls by dose curve; tested in HEK293 cells; further: potency means the concentration at half of the fitted maximal effect
FMDV inh – blocks foot and mouth disease virus; AID 1159524; Potency, µM (titrated, usually from 57.9 µM), for inactives: at the top dose activity change, negative = inhibition, most hits filed as inhibitors; FMDV antiviral cell-based qHTS; 410,000 compounds, 1.2% hits; calls by dose curve; tested in HEK293T cells; further: read-out not given here; potency means the concentration at half of the fitted maximal effect; nearly all actives have a fitted effect of over 45% in size
HCV inh – inhibitors of hepatitis C virus infection. Huh7.5.1 HCVcc-Cre infection, luciferase reporter, 44 h. 340,000 compounds, 3.4% hits. Potency, µM (series often up to 41.8 µM), for inactives: at the highest dose activity change, negative = inhibition, actives largely listed as inhibitors. AID 651820; active means well fitted inhibition curve with a large enough effect; inconclusive means small, poorly fitted or top-dose-only effect, or another doubt; inactive means no such curve, though single readings can be large or run the other way; further: potency means the concentration at half of the fitted maximal effect
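Antiviral activity was scored by luciferase reporter output from cells infected with HCVcc-Cre (~0.5 moi) in presence of compound, 44 h infection period, cells seeded 1,000/well 4 h prior.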
Lassa entry inh – blocks Lassa virus binding to or entry into cells; Potency, µM (doses to about 37.9 µM), for the others: top-dose activity change, negative = inhibition, hits mostly inhibitors; Lassa virus pseudotype entry inhibition, cell reporter; 300,000 compounds, 1.2% hits; AID 540256; calls by dose curve; tested in HEK293 cells; further: potency means the concentration at half of the fitted maximal effect; nearly all actives have a fitted effect of over 50% in size
HCMV inh – human cytomegalovirus inhibition; activity change, negative = inhibition, % at 57.5 µM; 410,000 compounds, 4.5% hits; HFF cells, HCMV-luciferase reporter, 72 h; active compounds read low; in the data active means activity change below about -60%; inconclusive means no clear call, values can overlap the other calls; inactive means above about -39%
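Two-dose cell screen: HFF monolayers treated with compounds and infected with luciferase-expressing HCMV at 1 PFU/cell, 72 h at 37C, then lysed for luciferase measurement.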
Active calls of the source: *; ? = inconclusive; nt = not tested or not shown; ! = a repeat was not active; [ ] = dose if it differs, or a comment. On the % scale 0 is the no-effect control and ±100 the full control effect.

SMILES | Marburg entry inh | FMDV inh | HCV inh | Lassa entry inh | HCMV inh
COc1ccccc1C#Cc1cnc2c(c1)C(=O)N([C@H](C)CO)C[C@@H](C)[C@@H](CN(C)C(=O)c1ccc3c(c1)OCO3)O2 | nt | -8.5% | nt | nt | 0.6
COc1ccc(C(=O)CCc2ccc(OC)c(OC)c2)cc1 | ? | -12.6% | ? | -21.2%[46.1 µM] | -80.4*
O=C(COC(=O)CNS(=O)(=O)c1ccc2ccccc2c1)Nc1ccccc1Sc1ccccc1 | -11.3% | -6.7% | 3.0% | 11.9% | 16.8
CO/N=C/C(=N\Nc1ccc(OC)cc1)C(=O)c1ccc(OC)cc1 | ? | -22.1% | 0.1% | 11.2µM* | -36.8
COc1ccccc1NC(=O)COc1ccc(Br)cc1CNC1CCCC1 | 5.62µM* | -27.3% | ? | nt | -17.6
CC1(C)CC(NCCN2CCN(C3=CC(=C(C#N)C#N)CC(C)(C)C3)CC2)=CC(=C(C#N)C#N)C1 | nt | -22.6% | ? | nt | -63.4*
COc1ccc2nc(-c3ccccc3)[nH]c(=O)c2c1 | nt | 37.4% | 2.82µM* | nt | 23.0
COc1ccc(-c2noc(COC(=O)c3ccco3)n2)cc1OC | nt | 0.7% | 0.5% | nt | -27.2
COCCNC(=S)NC1CC2CCCC(C1)N2Cc1cccs1 (stereo not drawn) | ? | nt | 11.3% | -15.9% | -5.5
Cc1ccc(-c2noc(CCC(=O)Nc3cccc(C(=O)NC4CC4)c3)n2)cc1 | nt | -15.9% | nt | nt | 12.0
CCOc1ccccc1OCC(=O)Nc1cccc(S(=O)(=O)N2CCCCCC2)c1 | ? | -41.1% | ? | ? | 0.5
CC1CCN(c2nnc(N3CCC(C)CC3)c3ccccc23)CC1 | nt | -28.3% | 11.3% | nt | 7.1
CC(C)CC(=O)/C(=C\c1ccc(Cl)cc1Cl)n1cncn1 | ? | 7.94µM* | ? | 0.581µM* | nt
O=C(CCSCc1ccccc1Cl)NC1CCCCC1 | 28.2%[46.1 µM] | 95.7% | 15.9% | 1.4% | 34.4
O=C(CSc1nnc(-c2ccco2)n1-c1ccccc1)NCC1CCCO1 (stereo not drawn) | 9.2% | -18.9% | 1.6% | -2.0% | -69.0*
C[C@H](CO)N1C[C@H](C)[C@@H](CN(C)Cc2ccc(-c3ccccc3)cc2)Oc2c(NC(=O)c3ccncc3)cccc2C1=O | nt | -20.0% | 10µM* | nt | -4.9
O=C(O)c1ccc(Nc2cc(Cl)c3nonc3c2[N+](=O)[O-])cc1 | 29.4%[46.1 µM] | 39.8µM* | -3.8% | 11.9% | 2.6
Oc1ccc(C2NCc3ccccc3-n3cccc32)cc1Cl (stereo not drawn) | ? | 0.0% | 15.7% | 13.3% | 17.9
C/C(=N\NC(=O)C(c1ccccc1)c1ccccc1)c1ccccn1 | ? | ? | 11.2µM* | ? | -98.6*
Cc1ccc(S(=O)(=O)N2CCC3(CC2)OCCN3S(=O)(=O)c2c(C)cc(C)cc2C)cc1 | 5.9% | -13.3% | 10µM* | ? | 3.9
COc1ccc(C(CNC(=O)c2oc3cc(Br)ccc3c2C)N2CCCCC2)cc1 (stereo not drawn) | 6.6%[46.1 µM] | ? | 13.9% | 15.1%[46.1 µM] | 0.0
COc1ccc(C(=O)Oc2ccc(N(C)S(=O)(=O)c3ccccc3)cc2)cc1[N+](=O)[O-] | 2.9%[46.1 µM] | 0.3% | -7.7% | -16.2%[46.1 µM] | -99.4*
CC(=O)Oc1cccc(Nc2ncnc3ccccc23)c1 | nt | -7.8% | -20.4% | nt | 36.4
COc1ccc(CN2C[C@H](Sc3nc4ccccc4[nH]3)C[C@H]2C(=O)N2CCCN(C)CC2)cc1C | nt | -11.8% | nt | nt | nt
CCN(c1ccccc1)S(=O)(=O)c1ccc(NC(=O)c2nc(S(C)(=O)=O)ncc2Cl)cc1 | -23.7%[46.1 µM] | 28.2µM* | ? | ? | -99.6*
SMILES | Marburg entry inh | FMDV inh | HCV inh | Lassa entry inh | HCMV inh
CC(=O)[C@@]1(O)CC[C@H]2[C@@H]3CCC4=CC(=O)CC[C@]4(C)[C@H]3CC[C@@]21C | 18.4% | ? | -0.3%[8.37 µM] | 20.6µM*! | 28.3
O=C(/C=C/c1ccco1)Nc1nc(-c2ccc(F)c(F)c2)cs1 | nt | 35.5µM* | 10µM* | nt | nt
CC(C)Oc1ccc(CNC(=S)Nc2ccccc2)cc1Cl | nt | 29.4% | -2.0% | nt | 37.0
Cc1ccc(Cl)cc1NC(=O)C1CCN(C(=O)c2cnn(-c3ccccc3)c2-n2cccc2)CC1 | ? | ? | nt | 3.1%[46.1 µM] | -12.4
COc1ccc(-c2csc(NC(=S)NC(=O)/C=C/c3ccco3)n2)cc1Br | -14.0%[46.1 µM] | -8.6% | -26.8% | ? | -73.2*
C=C(C#Cc1ccc(OC)cc1)CCN1C=C(C(=O)OCC)C(c2ccccc2)NC1=O (stereo not drawn) | 6.4%[14.2 µM] | nt | nt | ? | nt
CCN(CC(=O)NCc1cccs1)C(=O)CCCOc1ccc(C(C)(C)C)cc1 | ? | -19.3% | ? | ? | -104.8*
Fc1ccc(Nc2nc(SCc3cccc(F)c3)nc3ccccc23)cc1 | nt | -3.2% | nt | -24.4%[46.1 µM] | -87.4*
O=C(NCc1ccc(Cl)cc1)C1CCN(c2nn3cc(-c4ccc(F)cc4)nc3s2)CC1 | nt | 19.0% | nt | 0.6%[46.1 µM] | ?
O=C(CC(Nc1ccc(F)cc1)C(=O)O)c1ccccc1 (stereo not drawn) | -3.6% | 28.5% | 0.7% | ? | -102.4*
Cc1csc(NC(=O)c2ccc3ccccc3n2)n1 | ? | -36.6% | ? | ? | 7.4
O=c1/c(=C/c2ccc([N+](=O)[O-])cc2)sc2n1CCCN=2 | 19.1% | 23.4% | -6.8% | 13.9% | -90.9*
O=C(CCn1cccn1)Nc1ccc2c(c1)OCCO2 | nt | -3.8% | 10.5% | nt | ?
Cc1ccccc1C(=O)NC1(C(F)(F)F)N=C(c2ccccc2)N(C2CCCCC2)C1=O (stereo not drawn) | ? | ? | nt | 0.9%[46.1 µM] | -102.4*
O=C(Nc1cc(C(=O)NC2CCOCC2)c2c(c1)ncn2C1CCCC1)c1ccccc1 | nt | -7.1% | nt | nt | nt
CCN(C(=O)Cn1c(SCc2ccccc2F)nc2cccnc21)c1ccccc1 | nt | 11.9% | nt | -2.9%[46.1 µM] | -25.3
O=C(CSc1nc2ncccc2[nH]1)c1cccc([N+](=O)[O-])c1 | ? | -27.9% | ? | -9.6% | -65.6*
CC(C)C[C@@H]1COc2cccc(N3CCCC3)c2S(=O)(=O)N1 | nt | nt | nt | 23.3%[46.1 µM] | -34.8
O=C(/C=C/c1ccc([N+](=O)[O-])cc1)Nc1cccc(S(=O)(=O)NC2=NCCCCC2)c1 | ? | ? | 25.1µM* | ? | -39.4
CCOc1ccc(-n2c(C)c3c(C)nnc(C)c3c2C)cc1 | nt | ? | nt | nt | -62.2*
O=c1[nH]c2ccc(Cl)cc2c(-c2ccccc2)c1N1CCOCC1 | nt | -27.6% | 2.1% | nt | 48.5
Cc1ccc(C(C)C)c(OCC(=O)Nc2ccccc2N2CCN(C)CC2)c1 | ? | 31.6µM* | ? | 10µM* | -73.7*
Cc1ccccc1NC(=O)c1sc2nc3c(c(-c4ccco4)c2c1N)CCC3 | 0.2% | -22.2% | 3.98µM* | -13.3% | -11.8
